Laboratory results from PubChem BioAssay (EPA / NIEHS).
Where “and” joins values, the source holds several entries; their conditions need not be identical. Identical values can stand only once. Records with an inconclusive call do not appear. Some compounds were tested as several samples or in several runs, with calls that do not always agree. Calls of active or inactive are those of the source. Rule for the calls, unless noted: active = hit-call score of the fitted dose curve at least 0.9, where 1 is the maximum; inconclusive = response in the unintended direction; inactive = score below 0.9.

Experiments:
[1] = ATG_M_06_XSP2: Attagene TRANS-FACTORIAL Multi-Species (XSP2) HepG2 Assay for M06 Transcription Factor (Internal Marker) (AID 2283811);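 note: internal background marker reporter mRNA measured by RT-PCR and capillary electrophoresis; hits are increases in signal above the DMSO baseline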
How it was run: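 HepG2 cells transiently transfected with GAL4-UAS multi-reporter constructs, dosed 24 h with 3 nM 6-alpha-fluorotestosterone plus 1.5 nM norgestrel present to stimulate androgen receptor. Reporter mRNA quantified by RT-PCR, 6-FAM labelling, HpaI digestion and capillary electrophoresis; gain-of-signal fitted versus DMSO baseline.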

[2] = test system: turtle Estrogen Receptor (ERa), gene 101933533; test: ATG_trERa_XSP2: Attagene TRANS-FACTORIAL Multi-Species (XSP2) HepG2 Assay for turtle Estrogen Receptor (ERa) (AID 2283812);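 note: human HepG2 liver cells transiently expressing turtle ERa-Gal4 chimeric receptor; actives raise reporter signal above DMSO so AC50 reflects agonist activity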
How it was run: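 HepG2 cells transiently transfected with GAL4-UAS reporter units expressing turtle ERa-Gal4 chimera. Reporter mRNA measured after 24 h dosing by RT-PCR, fluorescent labelling and capillary electrophoresis; gain of signal fitted versus DMSO.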

[3] = molecular target: zebrafish Estrogen Receptor (ER1), esr1 (gene 259252) (UniProt P57717); test: ATG_zfER1_XSP2: Attagene TRANS-FACTORIAL Multi-Species (XSP2) HepG2 Assay for zebrafish Estrogen Receptor (ER1) (AID 2283816)
How it was run: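 HepG2 cells transiently transfected with a GAL4-UAS reporter and a chimeric zebrafish ER1-Gal4 construct, dosed 24 h. Reporter mRNA quantified by RT-PCR, labelling, HpaI digestion and capillary electrophoresis, relative to DMSO.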

[4] = molecular target: chicken Estrogen Receptor (ERa), ESR1 (gene 396099) (UniProt P06212); test: ATG_chERa_XSP2: Attagene TRANS-FACTORIAL Multi-Species (XSP2) HepG2 Assay for chicken Estrogen Receptor (ERa) (AID 2283817);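 note: actives raise reporter signal above DMSO so AC50 reflects ER activation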
How it was run: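 HepG2 cells transiently transfected with multiplexed GAL4-UAS reporter units expressing chimeric chicken ERa-Gal4; 24 h compound exposure. Reporter mRNA measured by RT-PCR with 6-FAM labelling, HpaI digestion and capillary electrophoresis; gain-of-signal fitted versus DMSO.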

[5] = test system: zebrafish Estrogen Receptor (ER2a), gene 317734; test: ATG_zfER2a_XSP2: Attagene TRANS-FACTORIAL Multi-Species (XSP2) HepG2 Assay for zebrafish Estrogen Receptor (ER2a) (AID 2283818);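 note: hits raise reporter mRNA so AC50 reflects activation of zebrafish ER2a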
How it was run: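 HepG2 cells transiently transfected with GAL4-UAS reporter units and chimeric zebrafish ER2a-Gal4, exposed 24 h; medium contains 3 nM 6-alpha-fluorotestosterone and 1.5 nM norgestrel. Reporter mRNA quantified by RT-PCR, HpaI digestion, capillary electrophoresis; gain versus DMSO.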

[6] = test system: frog Estrogen Receptor (ER), gene 398734; test: ATG_frER1_XSP2: Attagene TRANS-FACTORIAL Multi-Species (XSP2) HepG2 Assay for frog Estrogen Receptor (ER) (AID 2283821);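 note: hits raise reporter mRNA above DMSO baseline so potency means agonist or activator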
How it was run: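 HepG2, transient MRTU transfection, chimeric NR-GAL4/UAS reporters; 24 h compound exposure, 24-well. Readout: reporter mRNA via RT-PCR + capillary electrophoresis, fluorescence. Positive fit vs DMSO baseline.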

[7] = test system: zebrafish Estrogen Receptor (ER2b), gene 317733; test: ATG_zfER2b_XSP2: Attagene TRANS-FACTORIAL Multi-Species (XSP2) HepG2 Assay for zebrafish Estrogen Receptor (ER2b) (AID 2283823);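 note: fitted upward as reporter gain over DMSO so potency reflects activation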
How it was run: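 HepG2 human liver cells transiently transfected with multiplexed GAL4-UAS reporter units expressing chimeric NR-Gal4 proteins; compounds dosed for 24 h. Reporter mRNA quantified by RT-PCR, 6-FAM labelling and capillary electrophoresis; gain-of-signal fitted against DMSO baseline.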

[8] = molecular target: Estrogen receptor (Homo sapiens) (UniProt P03372); test: ATG_hERa_XSP2: Attagene TRANS-FACTORIAL Multi-Species (XSP2) HepG2 Assay for human Estrogen Receptor (ERa) (AID 2283827)
How it was run: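 HepG2 cells transiently transfected with multiplexed GAL4-UAS reporters driven by chimeric receptor-Gal4 proteins, dosed 24 h with 3 nM 6-alpha-fluorotestosterone and 1.5 nM norgestrel present. Reporter mRNA by RT-PCR and capillary electrophoresis; gain-of-signal fit versus DMSO.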

[9] = test system: frog Estrogen Receptor (ER2), gene 100174814; test: ATG_frER2_XSP2: Attagene TRANS-FACTORIAL Multi-Species (XSP2) HepG2 Assay for frog Estrogen Receptor (ER2) (AID 2283828)
How it was run: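 Human liver HepG2, transient MRTU transfection (TRANS format, exogenous NR–Gal4). 24 h cpd exposure. Total RNA → RT → PCR → FAM label → HpaI cut → CE. Positive direction vs DMSO.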

[10] = molecular target: Peroxisome proliferator-activated receptor gamma (Homo sapiens) (UniProt P37231); test: ATG_hPPARg_XSP2: Attagene TRANS-FACTORIAL Multi-Species (XSP2) HepG2 Assay for human Peroxisome Proliferator-activated Receptor gamma (PPARg) (AID 2283829);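 note: actives raise reporter mRNA above DMSO so AC50 reflects PPARg activation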
How it was run: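 Reporter transcripts were measured by RT-PCR, fluorescent labeling, HpaI digestion and capillary electrophoresis, relative to DMSO, 24 h post-dosing. Transiently transfected HepG2 expressed NR-Gal4 chimeras regulating GAL4-UAS reporters; medium contained 3 nM 6-alpha-fluorotestosterone plus 1.5 nM norgestrel.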

[11] = molecular target: Nuclear receptor subfamily 1 group I member 2 (Mus musculus) (UniProt O54915); test: ATG_mPXR_XSP2: Attagene TRANS-FACTORIAL Multi-Species (XSP1) HepG2 Assay for mouse Pregnane X Receptor (PXR) (AID 2283831)
How it was run: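 Reporter transcripts measured after 24 h dosing by RT-PCR with 6-FAM labelling, HpaI digestion and capillary electrophoresis. Transiently transfected HepG2 with NR-Gal4 chimeras; increase over DMSO baseline scored.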

[12] = molecular target: zebrafish Thyroid Hormone Receptor alpha (TRa), thraa (gene 30670) (UniProt Q98867); test: ATG_zfTRa_XSP2: Attagene TRANS-FACTORIAL Multi-Species (XSP1) HepG2 Assay for zebrafish Thyroid Hormone Receptor alpha (TRa) (AID 2283832);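 note: actives raise zebrafish TRa-Gal4 reporter transcript above DMSO baseline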
How it was run: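 Chimeric receptor-Gal4 activity was assessed in transfected human liver HepG2 cells 24 h after dosing, using reporter transcript levels detected by RT-PCR and capillary electrophoresis. DMSO served as baseline.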

[13] = test system: turtle Thyroid Hormone Receptor, alpha (TRa), gene 101949057; test: ATG_trTRa_XSP2: Attagene TRANS-FACTORIAL Multi-Species (XSP1) HepG2 Assay for turtle Thyroid Hormone Receptor, alpha (TRa) (AID 2283834);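 note: hits raise reporter mRNA over the DMSO baseline so AC50 marks activators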
How it was run: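 Turtle TRa-Gal4 chimera activity in transfected human HepG2 cells: reporter transcripts quantified by RT-PCR, 6-FAM labelling and capillary electrophoresis 24 h post-dosing; positive direction versus DMSO, medium containing 3 nM 6-alpha-fluorotestosterone and 1.5 nM norgestrel.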

[14] = ATG_M_61_XSP2: Attagene TRANS-FACTORIAL Multi-Species (XSP2) HepG2 Assay for M61 Transcription Factor (Internal Marker) (AID 2283835; active = hit-call score of the fitted dose curve at least 0.9, where 1 is the maximum; inactive = score below 0.9;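 note: reporter mRNA of an internal background marker read by RT-PCR and capillary electrophoresis; active means a rise in signal above the DMSO baseline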)
How it was run: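 HepG2 cells transiently transfected with multiple GAL4-UAS reporter units; 3 nM 6-alpha-fluorotestosterone and 1.5 nM norgestrel present to stimulate androgen receptor. After 24 h compound exposure, reporter mRNA measured by RT-PCR and capillary electrophoresis fluorescence, gain-of-signal versus DMSO baseline.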

[15] = test system: chicken Androgen Receptor (AR), gene 422165; test: ATG_chAR_XSP2: Attagene TRANS-FACTORIAL Multi-Species (XSP2) HepG2 Assay for chicken Androgen Receptor (AR) (AID 2283819);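 note: hits raise reporter mRNA above DMSO so potency is for activation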
How it was run: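 HepG2 cells transiently transfected with chicken AR–GAL4 chimeric reporter constructs, stimulated with 3 nM 6-alpha-fluorotestosterone plus 1.5 nM norgestrel, dosed 24 h. Reporter mRNA quantified by RT-PCR and capillary electrophoresis; gain of signal fitted versus DMSO.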

[16] = test system: zebrafish Androgen Receptor (AR), gene 100005148; test: ATG_zfAR_XSP2: Attagene TRANS-FACTORIAL Multi-Species (XSP2) HepG2 Assay for zebrafish Androgen Receptor (AR) (AID 2283825);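 note: hits raise reporter mRNA above DMSO so AC50 reflects agonist-type gain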
How it was run: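 Zebrafish AR–GAL4 chimera transiently expressed with GAL4-UAS reporter in HepG2 cells, co-stimulated with 3 nM 6-alpha-fluorotestosterone and 1.5 nM norgestrel; 24 h dosing, reporter mRNA read by RT-PCR/capillary electrophoresis versus DMSO.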

[17] = molecular target: mouse Peroxisome Proliferator-activated Receptor gamma (PPARg), Pparg (gene 19016) (UniProt P37238); test: ATG_mPPARg_XSP2: Attagene TRANS-FACTORIAL Multi-Species (XSP2) HepG2 Assay for mouse Peroxisome Proliferator-activated Receptor gamma (PPARg) (AID 2283830);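 note: hits are gains in reporter mRNA above DMSO so AC50 marks activation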
How it was run: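 HepG2 cells transiently transfected with GAL4-UAS reporter units for chimeric NR-Gal4 proteins including mouse PPARg, exposed 24 h; medium contained 3 nM 6-alpha-fluorotestosterone and 1.5 nM norgestrel. Reporter mRNA quantified by RT-PCR, HpaI digestion and capillary electrophoresis, vs DMSO.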

[18] = test system: zebrafish Peroxisome Proliferator-activated Receptor gamma (PPARg), gene 557037; test: ATG_zfPPARg_XSP2: Attagene TRANS-FACTORIAL Multi-Species (XSP2) HepG2 Assay for zebrafish Peroxisome Proliferator-activated Receptor gamma (PPARg) (AID 2283833);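 note: actives increase reporter signal over DMSO so AC50 reflects activation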
How it was run: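 After 24 h chemical exposure, RNA from transiently transfected HepG2 (chimeric NR-Gal4 TRANS reporters) was reverse-transcribed, PCR-amplified, 6-FAM-labelled, HpaI-cut and sized by capillary electrophoresis. Induction was scored in the positive direction relative to DMSO.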

[19] = ATG_XTT_Cytotoxicity_XSP1: Cytotoxicity Assessment in the Attagene TRANS-FACTORIAL Multi-Species (XSP1) HepG2 Assay (AID 2283810)
How it was run: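 XTT viability readout taken at 24 hours post-dosing in HepG2 liver cells co-treated with 3 nM 6-alpha-fluorotestosterone. Signal loss relative to DMSO controls reflects cytotoxicity.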

[20] = molecular target: Estrogen receptor beta (Homo sapiens) (UniProt Q92731); test: ATG_hERb_XSP2: Attagene TRANS-FACTORIAL Multi-Species (XSP2) HepG2 Assay for human Estrogen Receptor (ERb) (AID 2283813);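 note: actives raise reporter mRNA above DMSO so AC50 reflects agonist induction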
How it was run: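 HepG2 cells transiently transfected with GAL4-UAS reporter units and chimeric human ERb-Gal4, 24 h exposure. Reporter mRNA quantified by RT-PCR with FAM labelling, HpaI digestion and capillary electrophoresis; gain of signal versus DMSO.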

Measured: AC50

Chain of chicken Estrogen Receptor (ERa), ESR1 (gene 396099) (P06212 whole entry, looked up, the tested form may be a part): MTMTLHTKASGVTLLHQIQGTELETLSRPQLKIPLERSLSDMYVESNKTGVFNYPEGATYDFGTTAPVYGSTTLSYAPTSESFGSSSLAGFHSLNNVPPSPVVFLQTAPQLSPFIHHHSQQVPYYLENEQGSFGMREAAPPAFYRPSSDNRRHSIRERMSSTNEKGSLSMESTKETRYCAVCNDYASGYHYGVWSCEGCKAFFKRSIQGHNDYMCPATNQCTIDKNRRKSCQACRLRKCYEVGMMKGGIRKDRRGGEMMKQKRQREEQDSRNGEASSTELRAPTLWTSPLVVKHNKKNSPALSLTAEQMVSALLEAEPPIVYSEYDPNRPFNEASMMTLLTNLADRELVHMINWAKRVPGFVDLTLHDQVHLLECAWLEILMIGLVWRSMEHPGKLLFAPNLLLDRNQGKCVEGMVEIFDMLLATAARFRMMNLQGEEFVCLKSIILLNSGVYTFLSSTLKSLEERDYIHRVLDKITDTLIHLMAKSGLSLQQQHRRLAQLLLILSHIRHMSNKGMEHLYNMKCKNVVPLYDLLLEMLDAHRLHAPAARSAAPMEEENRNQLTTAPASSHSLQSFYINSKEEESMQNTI
Chain of Peroxisome proliferator-activated receptor gamma (Homo sapiens) (P37231 whole entry, looked up, the tested form may be a part): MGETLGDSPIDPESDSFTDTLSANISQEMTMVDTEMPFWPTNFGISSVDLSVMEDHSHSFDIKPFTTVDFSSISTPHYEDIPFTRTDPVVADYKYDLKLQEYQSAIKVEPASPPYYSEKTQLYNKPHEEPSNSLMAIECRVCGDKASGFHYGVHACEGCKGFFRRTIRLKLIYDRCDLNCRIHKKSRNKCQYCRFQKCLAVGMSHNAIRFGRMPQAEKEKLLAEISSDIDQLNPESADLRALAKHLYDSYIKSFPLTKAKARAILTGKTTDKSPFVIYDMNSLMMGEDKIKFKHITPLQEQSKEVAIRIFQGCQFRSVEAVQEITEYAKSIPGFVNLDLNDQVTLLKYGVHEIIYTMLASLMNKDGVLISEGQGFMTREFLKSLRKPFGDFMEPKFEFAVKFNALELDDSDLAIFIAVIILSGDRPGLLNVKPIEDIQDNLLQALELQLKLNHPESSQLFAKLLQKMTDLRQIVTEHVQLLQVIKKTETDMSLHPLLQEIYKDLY
Chain of Estrogen receptor (Homo sapiens) (P03372 whole entry, looked up, the tested form may be a part): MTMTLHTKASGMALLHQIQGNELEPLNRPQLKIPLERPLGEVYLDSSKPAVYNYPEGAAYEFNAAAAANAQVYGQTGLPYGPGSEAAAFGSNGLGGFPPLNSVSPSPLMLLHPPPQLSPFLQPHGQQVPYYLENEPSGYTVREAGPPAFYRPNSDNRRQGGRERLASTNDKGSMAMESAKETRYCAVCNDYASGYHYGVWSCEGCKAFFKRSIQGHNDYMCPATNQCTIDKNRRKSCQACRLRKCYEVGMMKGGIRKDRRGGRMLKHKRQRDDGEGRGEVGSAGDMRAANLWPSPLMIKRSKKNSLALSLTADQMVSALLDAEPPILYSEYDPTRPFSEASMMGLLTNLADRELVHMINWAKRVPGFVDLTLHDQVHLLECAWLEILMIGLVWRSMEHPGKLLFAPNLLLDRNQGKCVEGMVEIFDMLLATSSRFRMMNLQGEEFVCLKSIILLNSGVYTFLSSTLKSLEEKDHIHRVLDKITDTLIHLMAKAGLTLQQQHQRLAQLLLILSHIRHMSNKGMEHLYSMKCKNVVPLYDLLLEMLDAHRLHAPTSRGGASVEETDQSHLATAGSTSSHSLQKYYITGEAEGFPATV
Chain of zebrafish Thyroid Hormone Receptor alpha (TRa), thraa (gene 30670) (Q98867 whole entry, looked up, the tested form may be a part): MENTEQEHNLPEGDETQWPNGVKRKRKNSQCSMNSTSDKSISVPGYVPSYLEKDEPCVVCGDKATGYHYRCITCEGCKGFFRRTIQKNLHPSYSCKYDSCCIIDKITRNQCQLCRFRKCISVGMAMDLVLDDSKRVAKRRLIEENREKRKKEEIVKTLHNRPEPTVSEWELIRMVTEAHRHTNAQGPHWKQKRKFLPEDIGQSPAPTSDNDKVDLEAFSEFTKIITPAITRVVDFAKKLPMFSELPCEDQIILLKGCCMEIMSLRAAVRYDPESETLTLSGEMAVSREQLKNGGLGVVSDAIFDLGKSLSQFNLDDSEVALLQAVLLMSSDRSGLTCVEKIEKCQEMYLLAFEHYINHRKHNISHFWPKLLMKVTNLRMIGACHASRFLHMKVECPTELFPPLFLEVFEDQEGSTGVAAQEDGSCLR
Chain of mouse Peroxisome Proliferator-activated Receptor gamma (PPARg), Pparg (gene 19016) (P37238 whole entry, looked up, the tested form may be a part): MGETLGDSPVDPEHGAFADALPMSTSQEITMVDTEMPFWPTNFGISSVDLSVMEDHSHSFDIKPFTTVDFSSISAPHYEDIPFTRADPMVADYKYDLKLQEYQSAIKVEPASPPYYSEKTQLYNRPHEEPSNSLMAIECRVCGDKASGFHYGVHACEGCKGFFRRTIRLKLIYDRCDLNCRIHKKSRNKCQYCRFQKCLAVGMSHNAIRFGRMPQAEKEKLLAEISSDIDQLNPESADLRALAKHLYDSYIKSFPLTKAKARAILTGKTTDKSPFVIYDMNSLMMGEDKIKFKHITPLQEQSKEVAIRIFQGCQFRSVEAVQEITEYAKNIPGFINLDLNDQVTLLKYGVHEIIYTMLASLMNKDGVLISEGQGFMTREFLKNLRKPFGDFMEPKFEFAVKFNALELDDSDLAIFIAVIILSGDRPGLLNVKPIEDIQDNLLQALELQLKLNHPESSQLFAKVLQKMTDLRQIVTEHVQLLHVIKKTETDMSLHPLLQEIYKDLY
Chain of zebrafish Estrogen Receptor (ER1), esr1 (gene 259252) (P57717 whole entry, looked up, the tested form may be a part): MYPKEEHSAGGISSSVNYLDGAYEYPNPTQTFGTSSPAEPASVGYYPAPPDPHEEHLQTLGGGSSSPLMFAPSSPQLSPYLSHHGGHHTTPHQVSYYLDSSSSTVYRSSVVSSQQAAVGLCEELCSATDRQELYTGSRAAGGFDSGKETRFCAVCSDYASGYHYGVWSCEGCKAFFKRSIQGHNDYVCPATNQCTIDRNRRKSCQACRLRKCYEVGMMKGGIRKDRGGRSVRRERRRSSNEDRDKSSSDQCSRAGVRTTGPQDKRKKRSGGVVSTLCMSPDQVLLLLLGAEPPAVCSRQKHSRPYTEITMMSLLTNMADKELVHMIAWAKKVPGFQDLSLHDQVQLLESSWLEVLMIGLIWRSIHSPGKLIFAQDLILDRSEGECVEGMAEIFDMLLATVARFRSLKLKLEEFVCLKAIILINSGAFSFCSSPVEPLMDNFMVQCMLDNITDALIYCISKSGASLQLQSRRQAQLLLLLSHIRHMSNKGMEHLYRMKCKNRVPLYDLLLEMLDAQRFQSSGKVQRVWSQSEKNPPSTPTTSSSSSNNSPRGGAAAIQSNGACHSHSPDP
Chain of Nuclear receptor subfamily 1 group I member 2 (Mus musculus) (O54915 whole entry, looked up, the tested form may be a part): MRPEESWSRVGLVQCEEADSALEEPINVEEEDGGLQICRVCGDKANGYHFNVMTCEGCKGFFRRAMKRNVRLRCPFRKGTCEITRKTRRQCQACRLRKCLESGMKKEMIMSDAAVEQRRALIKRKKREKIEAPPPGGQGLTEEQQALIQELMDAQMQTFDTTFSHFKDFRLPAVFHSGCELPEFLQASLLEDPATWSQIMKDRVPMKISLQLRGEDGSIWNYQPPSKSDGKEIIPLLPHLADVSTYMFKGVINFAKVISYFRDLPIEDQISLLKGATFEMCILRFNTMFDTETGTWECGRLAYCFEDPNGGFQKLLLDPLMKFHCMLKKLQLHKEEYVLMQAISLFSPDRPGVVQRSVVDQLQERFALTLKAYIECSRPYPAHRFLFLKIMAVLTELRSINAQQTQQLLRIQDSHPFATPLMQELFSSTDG
Chain of Estrogen receptor beta (Homo sapiens) (Q92731 whole entry, looked up, the tested form may be a part): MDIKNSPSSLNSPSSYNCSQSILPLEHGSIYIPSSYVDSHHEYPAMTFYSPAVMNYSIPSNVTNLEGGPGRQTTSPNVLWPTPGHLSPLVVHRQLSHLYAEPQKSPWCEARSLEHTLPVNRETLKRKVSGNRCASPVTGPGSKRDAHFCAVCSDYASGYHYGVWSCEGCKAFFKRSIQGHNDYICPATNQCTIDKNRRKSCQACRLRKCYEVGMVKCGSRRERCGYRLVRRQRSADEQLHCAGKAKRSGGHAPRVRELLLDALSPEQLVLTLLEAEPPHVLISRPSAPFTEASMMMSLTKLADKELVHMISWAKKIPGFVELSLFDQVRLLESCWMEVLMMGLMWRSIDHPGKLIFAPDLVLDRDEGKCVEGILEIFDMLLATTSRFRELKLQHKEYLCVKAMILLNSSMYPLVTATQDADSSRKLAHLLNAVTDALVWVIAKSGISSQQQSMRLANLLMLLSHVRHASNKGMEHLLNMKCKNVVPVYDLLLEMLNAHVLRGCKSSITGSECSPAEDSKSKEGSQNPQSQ

C#C[C@]1(O)CC[C@H]2[C@@H]3CCc4cc(OC)ccc4[C@H]3CC[C@@]21C
inactive: [1] | [10] | [11] | [12] | [13] | [14]
active: [2] 0.21 nM and 0.082 nM | [3] 10.2 nM and 3.1 nM | [4] 0.189 nM and 0.519 nM | [5] 0.272 nM and 0.0819 nM | [6] 0.598 nM and 0.0823 nM | [7] 1.1 nM and 0.373 nM | [8] 0.111 nM and 0.0826 nM | [9] 3.94 nM and 1.23 nM

O=C(OCCOCCOCCOC(=O)c1ccccc1)c1ccccc1
active: [7] 153 µM | [8] 26.7 µM | [10] 46.3 µM | [17] 58.5 µM | [11] 22.8 µM
inactive: [1] | [2] | [3] | [4] | [15] | [6] | [7] | [16] | [8] | [9] | [10] | [17] | [12] | [18] | [13] | [14]

C(=C(c1ccccc1)c1ccccc1)c1ccccc1
active: [2] 39.9 nM | [4] 29.1 nM | [7] 0.165 µM | [8] 0.0461 µM | [9] 25.3 nM
not listed: [5] | [12] | [15] | [16]
inactive: all other assays above

c1ccc(B(c2ccccc2)c2ccccc2)cc1
inactive: [1] | [15] | [12] | [13] | [14]
active: [2] 4.9 µM and 7.88 µM | [3] 59.7 µM and 22 µM | [4] 5.78 µM and 3.86 µM | [5] 7.9 µM and 9.53 µM | [6] 7.06 µM and 7.56 µM | [7] 18.1 µM and 10.8 µM | [8] 7.53 µM and 3.43 µM | [9] 6.89 µM and 5.72 µM | [10] 60.6 µM and 40.8 µM | [17] 65.6 µM and 45.9 µM | [11] 1.27 µM and 4.39 µM | [18] 100 µM
